An excerpt weighted towards active compounds, which were near 7.4% of everything screened.
FLuc modulator: firefly luciferase modulation, counter-screen for miR-21 project | purified FLuc, Km substrates, luminescence inhibition | Potency, µM (top dose mostly 57.5 µM), usual class: inhibitors | 360,000 compounds, 6.9% hits | AID 588342; note: nearly all actives have a fitted effect of over 55% in size
Target sequence (P08659 whole entry, looked up): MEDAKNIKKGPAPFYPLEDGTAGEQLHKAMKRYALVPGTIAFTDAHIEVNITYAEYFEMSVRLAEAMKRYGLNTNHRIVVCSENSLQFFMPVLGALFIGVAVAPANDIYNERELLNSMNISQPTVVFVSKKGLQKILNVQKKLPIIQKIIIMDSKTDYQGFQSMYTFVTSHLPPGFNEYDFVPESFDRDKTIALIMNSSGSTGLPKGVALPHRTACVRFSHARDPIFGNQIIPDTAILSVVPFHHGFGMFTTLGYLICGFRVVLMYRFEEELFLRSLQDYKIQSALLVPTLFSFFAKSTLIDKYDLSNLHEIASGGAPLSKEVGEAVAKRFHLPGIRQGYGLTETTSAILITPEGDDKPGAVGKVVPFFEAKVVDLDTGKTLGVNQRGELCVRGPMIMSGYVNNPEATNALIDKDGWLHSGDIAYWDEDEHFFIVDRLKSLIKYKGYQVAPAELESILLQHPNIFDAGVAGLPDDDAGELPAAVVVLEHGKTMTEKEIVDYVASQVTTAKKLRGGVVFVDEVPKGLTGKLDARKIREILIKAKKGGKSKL
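Purified P. pyralis luciferase, 10 nM final, with Km-level 10 uM D-luciferin and 10 uM ATP in 50 mM Tris acetate pH 7.5, 10 mM Mg acetate, 0.01% Tween-20, 0.05% BSA; 6-point qHTS titration about 60 µM downward; luminescence read.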
SMN2 splice up: enhancers of SMN2 splice variant expression | AID 1458 | HEK293 SMN2-luciferase splicing reporter, luminescence, 30-36 h | Potency, µM (titrated, usually from 46.1 µM), hits mostly activators | 210,000 compounds, 2.8% hits; note: nearly all actives have a fitted effect of over 55% in size
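HEK293 cells carry an SMN2 […]–luciferase reporter in which exon 7 inclusion puts luciferase in frame. Cells were plated 10-12 h before compound addition, then incubated 30-36 h at 37C. ONE-Glo luminescence was read; sodium butyrate at 4.5 mM final served as control.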
NPC1 prom act: NPC1 promoter activation | Huh7 NPC1 promoter luciferase reporter, 24 h | 320,000 compounds, 2.4% hits | Potency, µM (top dose mostly 9.22 µM), most hits filed as activators; note: nearly all actives have a fitted effect of over 60% in size
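Huh7 reporter cells (NPC1 promoter driving luciferase) are dosed with compound for 24 h at 37 °C, 5% CO2; luciferase detection reagent is then added and luminescence measured after 10 min at ambient temperature.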
ELG1 genotox: induces genotoxicity in HEK293T cells with luciferase-tagged ELG1. Potency, µM (titrated, usually from 46 µM), most hits filed as activators. 330,000 compounds, 1.3% hits. HEK293T ELG1-luciferase reporter, luminescence, 16 h; note: nearly all actives have a fitted effect of over 60% in size
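After overnight (16 hr) compound treatment at 37 °C, ELG1-luciferase HEK293T cells were lysed with ONE-Glo; luminescence quantified 30 min later at room temperature.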
Rab9 promoter act: activators of Rab9 promoter. Huh7 Rab9 promoter-luciferase reporter, luminescence, 24 h. Potency, µM (highest dose often 9.22 µM), hits mostly activators. 320,000 compounds, 2.8% hits. AID 485297; note: nearly all actives have a fitted effect of over 60% in size
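Cells were plated at 1500 per well in reduced-serum medium with 10% FBS and left 2 h. Compound in DMSO was then added for 24 h at 37 °C. Reporter signal was read by luminescence after 10 min with luciferase detection reagent.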
Hits are given with their value; [ ] = dose if it differs, or a comment. Calls come from the whole dose curve; as a rule, active = well fitted curve in the direction sought with a large enough effect; inconclusive = small, poorly fitted or top-dose-only effect, or another doubt; inactive = no such curve, though single readings can be large; an effect the other way counts as inactive or inconclusive.

For C/C(=N/Nc1nc(C)cc(-c2ccccc2)n1)c1ccco1 the results were FLuc modulator 15µM, SMN2 splice up inactive, NPC1 prom act inconclusive, ELG1 genotox inactive and Rab9 promoter act inconclusive.
CC1CCCCN1CCCNC(=O)c1ccc2c(c1)sc1nc(-c3ccc(F)cc3)cn12 (stereo unspecified) was read as FLuc modulator inactive.
`Cc1nc2scc(-c3ccccc3)c2c(=O)n1N=C1C=CC(=O)C=C1` gave FLuc modulator 19µM, NPC1 prom act inactive, ELG1 genotox inconclusive and Rab9 promoter act inconclusive.
COc1cccc(/C=N/NC(=O)CNC(=O)c2cccs2)c1O was read as FLuc modulator 21µM, NPC1 prom act inactive, ELG1 genotox inactive and Rab9 promoter act inactive.
`CCCCCOc1ccc(Cn2ccnc2)cc1[N+](=O)[O-]` gave FLuc modulator inconclusive, SMN2 splice up inactive, NPC1 prom act inactive, ELG1 genotox inconclusive and Rab9 promoter act inactive.
Screening CCOC(=O)c1cnn(-c2ccccc2)c1NC(=O)c1cccs1 returned FLuc modulator inactive, SMN2 splice up inactive, NPC1 prom act inactive, ELG1 genotox inactive and Rab9 promoter act inactive.
Cc1ccc2nc(-c3cccc(S(=O)(=O)N4CCCC4)c3)cn2c1 was read as FLuc modulator 6.7µM, NPC1 prom act inactive, ELG1 genotox inactive and Rab9 promoter act inactive.
For O=C(O)C1C2CCC(O2)C1C(=O)Nc1ccc(OC(F)F)cc1 (stereo unspecified) the results were FLuc modulator inactive, NPC1 prom act inactive, ELG1 genotox inactive and Rab9 promoter act inactive.
Screening COc1ccc(NC(=O)Nc2nnc(-c3ccccc3F)s2)cc1 returned FLuc modulator inactive, SMN2 splice up inactive, NPC1 prom act inconclusive, ELG1 genotox inactive and Rab9 promoter act 2.8µM.
`COc1ccc(/C=C(\NC(=O)c2ccc(OC)cc2)C(=O)Nc2cccc(C(=O)O)c2)cc1` gave FLuc modulator inactive, NPC1 prom act inactive, ELG1 genotox inactive and Rab9 promoter act inactive.
`Nc1ccc2nc(SCC(=O)c3ccccc3)sc2c1` gave FLuc modulator inconclusive, NPC1 prom act inactive, ELG1 genotox inactive and Rab9 promoter act inactive.
`Cc1ccn2c(Nc3ccc4c(c3)OCCO4)c(-c3cccs3)nc2c1` gave FLuc modulator 9.5µM and SMN2 splice up inactive.
`Cc1cc(NC(=O)C2CC2)ncc1NC(=O)c1ccccn1` gave FLuc modulator inconclusive, SMN2 splice up inconclusive, NPC1 prom act inconclusive, ELG1 genotox inconclusive and Rab9 promoter act 2.51µM.
O=C(Nc1cccc2ncccc12)c1ccc(-c2ccc(Br)cc2)o1 was read as FLuc modulator 10.7µM, SMN2 splice up inactive, NPC1 prom act inactive, ELG1 genotox inactive and Rab9 promoter act inactive.
`COc1cc(O)oc1C=Nc1ccc(Oc2ccccc2)cc1` gave FLuc modulator 15.1µM, SMN2 splice up inactive, NPC1 prom act inconclusive, ELG1 genotox inactive and Rab9 promoter act inconclusive.
Screening O=C(Nc1ccccn1)c1onc2c1CCCC2 returned FLuc modulator 0.76µM, SMN2 splice up 0.71µM, NPC1 prom act 0.35µM, ELG1 genotox inconclusive and Rab9 promoter act 0.4µM.
`CNC(=O)COC(=O)c1cc(-c2ccco2)nc2ccccc12` gave FLuc modulator inconclusive, NPC1 prom act inactive, ELG1 genotox inactive and Rab9 promoter act inactive.
For CCc1cccc(C)c1Nc1c(-c2cccc(O)c2)nc2nc(C)cc(C)n12 the results were FLuc modulator inactive and SMN2 splice up inactive.
Screening O=S(=O)(Nc1ccc2oc(-c3ccccc3)nc2c1)c1ccccc1 returned FLuc modulator inconclusive, SMN2 splice up inactive, NPC1 prom act inactive, ELG1 genotox inactive and Rab9 promoter act inactive.
Screening COCc1nc2cccnc2n1C1CCN(S(=O)(=O)N(C)C)CC1 returned FLuc modulator inactive.
`COc1ccc(-c2csc(NC(=O)COC(=O)c3ccco3)n2)cc1` gave FLuc modulator inconclusive, SMN2 splice up 13µM, NPC1 prom act 4µM, ELG1 genotox inconclusive and Rab9 promoter act 3.2µM.
Nc1ccc(N=Nc2ccc(-c3ccc(O)cc3)cc2)c2ccc(S(=O)(=O)O)cc12 was read as SMN2 splice up inactive[9.22 µM].
Screening COc1ccc(CCNC(=O)C2COc3ccccc3C2)cc1OC (stereo unspecified) returned FLuc modulator inactive.
CC(Nc1nc(-c2ccc3c(c2)NC(=O)CO3)cs1)c1ccccc1 (stereo unspecified) was read as FLuc modulator inconclusive, SMN2 splice up inactive, NPC1 prom act inactive, ELG1 genotox inactive and Rab9 promoter act inactive.
`CN1CCC(=NNC(=O)C(=O)Nc2ccccc2)CC1` gave FLuc modulator inconclusive, SMN2 splice up inactive, NPC1 prom act inactive, ELG1 genotox inactive and Rab9 promoter act inconclusive.
